Records with an inconclusive call do not appear. Calls of active or inactive are those of the source. Unless noted, calls follow the shape of the full dose curve.
What was measured:
[1] = Nuclear factor erythroid 2-related factor 2/antioxidant responsive element (Nrf2/ARE) small molecule agonists: qHTS cell viability counter screen in human keratinocytes (AID 1919968; active = well fitted curve in the direction sought with a large enough effect in the repeat runs; an effect the other way counts as inactive or inconclusive; also: nearly all actives have a fitted effect of over 55% in size)
In short: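 Measured as CellTiter-Fluor fluorescence, this readout tracks cytotoxicity in the same wells as the ARE-luciferase screen. HaCaT reporter cells (1,500/well) received compounds after a 5 h pre-incubation and were exposed for 23 h.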

[2] = Nuclear factor erythroid 2-related factor 2/antioxidant responsive element (Nrf2/ARE) small molecule agonists: luciferase reporter gene qHTS assay in human keratinocytes (AID 1919969); also: nearly all actives have a fitted effect of over 35% in size
[3] = molecular target: Gonadotropin-releasing hormone receptor (Homo sapiens) (UniProt P30968); test: Human gonadotropin-releasing hormone receptor (GnRHR) small molecule agonists, calcium flux assay in GnRHR-HEK293 cells (AID 1920063); also: nearly all actives have a fitted effect of over 35% in size
In short: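 Fluorescence kinetics (480 nm excitation, 540 nm emission; 3 min, 1 s steps) report calcium mobilisation in human GnRHR-HEK293 cells in agonist mode. Dye incubation: 1 h, 37 C.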

[4] = molecular target: KiSS-1 receptor (Homo sapiens) (UniProt Q969F8); test: Human kisspeptin (KISS1R) small molecule agonists, calcium flux assay in KISS1R-HEK293 cells (AID 1920064; active = well fitted curve in the direction sought with a large enough effect in the repeat runs; an effect the other way counts as inactive or inconclusive)
In short: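 Measures KISS1R agonism through calcium-sensitive dye fluorescence in stably transfected HEK293 cells, read for 3 min after pin-tool compound delivery; 15-point titrations in triplicate.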

[5] = G protein-coupled receptor (GPCR) small molecule agonists, calcium flux assay: HEK293 wild type cell line counter screen (AID 1920065)
In short: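 Readout: fluorescence at 480 nm excitation/540 nm emission, sampled at 1 s intervals for 3 min. Cells had been cultured 18 h, then dye-loaded 1 h at 37 C before compound or ATP addition.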

[6] = p53 small molecule agonists, cell-based qHTS assay with human liver microsomes (AID 1963577)
In short: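 Fluorescence of the beta-lactamase reporter in p53RE-bla cells, detected with LiveBLAzer substrate (2 h, room temperature, dark), served as the read-out after 16 h compound exposure at 37 C with human liver microsomes and NADPH, each 0.5 mg/mL final.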

[7] = p53 small molecule agonists, cell-based qHTS assay with rat liver microsomes (AID 1963578)
In short: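 Cells carrying a p53 response element–beta-lactamase reporter were plated and rested 5 h, then dosed with compound in DMSO plus rat liver microsomes and NADPH, each at 0.5 mg/mL final. After 16 h at 37 C, LiveBLAzer substrate was added for 2 h.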

[8] = p53 small molecule agonists, cell-based qHTS assay with human liver microsomes: qHTS cell viability counter screen (AID 1963579); also: nearly all actives have a fitted effect of over 45% in size
In short: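 Cytotoxicity counter screen: p53RE-bla, 4,000 cells/well; 5 h settle, 37 C/5% CO2; cpd + HLM 0.5 mg/mL + NADPH 0.5 mg/mL (final); 16 h, 37 C; CellTiter-Glo, 30 min RT, luminescence.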

[9] = p53 small molecule agonists, cell-based qHTS assay with rat liver microsomes: qHTS cell viability counter screen (AID 1963580); also: nearly all actives have a fitted effect of over 45% in size
In short: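 In HCT-116 cells carrying a p53 response element-bla reporter, compounds were metabolically activated in situ by rat liver microsomes with NADPH over 16 h. Cell ATP content then served as the cytotoxicity measure.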

[10] = p53 small molecule agonists, cell-based qHTS assay: qHTS cell viability counter screen (AID 1963581); also: nearly all actives have a fitted effect of over 45% in size
In short: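 In the same plates used for the p53 bla reporter, HCT-116 cells given compounds for 16 h at 37 C received CellTiter-Glo; luminescence was recorded 30 min later at room temperature.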

[11] = p53 small molecule agonists, cell-based qHTS assay (AID 1963582; active = well fitted activation curve with a large enough effect in the signal ratio in the repeat runs, not every such curve was filed as active; the % refers to the signal ratio)
In short: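 Compounds are pin-transferred in DMSO onto p53RE-bla cells and incubated 16 h at 37 C. The B/G FRET beta-lactamase substrate is then applied for 2 h at RT and fluorescence recorded.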

[12] = molecular target: 5-hydroxytryptamine receptor 2A (Homo sapiens) (UniProt P28223); test: 5-hydroxytryptamine receptor 2A (HTR2A) small molecule antagonists, cell-based qHTS assay (AID 1963586); also: nearly all actives have a fitted effect of over 45% in size
In short: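 Antagonist-mode intracellular calcium assay: DOI (4 nM) added after 5 min compound pre-incubation at room temperature to dye-loaded HTR2A-CHO cells. Fluorescence followed for 3 min, sampled every second.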

[13] = molecular target: 5-hydroxytryptamine receptor 2A (Homo sapiens) (UniProt P28223); test: 5-hydroxytryptamine receptor 2A (HTR2A) small molecule agonists, cell-based qHTS assay (AID 1963587); also: nearly all actives have a fitted effect of over 30% in size
In short: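 HTR2A-CHO cells, plated 18 h at 37 C/5% CO2, dye-loaded 1 h at 37 C; compounds in DMSO added by pin tool (agonist mode). Intracellular calcium flux read as kinetic fluorescence on FDSS over 2 min at 1 s intervals.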

[14] = molecular target: Muscarinic acetylcholine receptor M1 (Homo sapiens) (UniProt P11229); test: Cholinergic receptor muscarinic 1 (CHRM1) small molecule antagonists, cell-based qHTS assay (AID 1963588); also: nearly all actives have a fitted effect of over 40% in size
In short: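 CHRM1-CHO calcium-flux assay, antagonist mode. Cells were seeded 18 h, dye-loaded 1 h at 37 C and given compound for 5 min at RT, then acetylcholine was added at 50nM. FDSS fluorescence was read 3 min; 15 concentrations, three runs.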

[15] = molecular target: Muscarinic acetylcholine receptor M1 (Homo sapiens) (UniProt P11229); test: Cholinergic receptor muscarinic 1 (CHRM1) small molecule agonists, cell-based qHTS assay (AID 1963589); also: nearly all actives have a fitted effect of over 35% in size
In short: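 Each compound was tested at 15 concentrations across three independent runs on dye-loaded CHO cells stably expressing human CHRM1, reading intracellular calcium fluorescence kinetically at 1 sec intervals.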

[16] = cAMP Responsive Elements (CRE) small molecule antagonists, cell-based qHTS assay (AID 1963591; active = well fitted inhibition curve with a large enough effect in the signal ratio in the repeat runs, not every such curve was filed as active; the % refers to the signal ratio)
In short: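 Inhibition of NKH477-driven (0.25 uM final) CRE-beta-lactamase signal in HEK293T cells, 3 h compound exposure at 37 °C, detected by FRET substrate fluorescence.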

[17] = molecular target: Beta-2 adrenergic receptor (Homo sapiens) (UniProt P07550); test: Adrenergic beta2 receptor (ADRB2) small molecule antagonists, cell-based qHTS assay (AID 1963592); also: series mostly up to about 92 µM; nearly all actives have a fitted effect of over 50% in size
In short: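 Cells (CHO, stable ADRB2 overexpression) incubated 18-20hr at 37C; compounds added from DMSO; agonist mix (1nM isoproterenol, 100uM IBMX, 25uM Ro-20-1724) added; 0.5hr RT; d2-cAMP and anti-cAMP-cryptate added; 1hr RT; 665/615 nm read.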

[18] = molecular target: D(2) dopamine receptor (Homo sapiens) (UniProt P14416); test: Dopamine D2 receptor (DRD2) small molecule agonists, cell-based qHTS assay (AID 1963594); also: nearly all actives have a fitted effect of over 35% in size
In short: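 HEK293 cells stably expressing DRD2 were cultured 24 h at 37 C, then given Ro20-1724 (0.1 mM final) and compounds for 10 min at room temperature. NKH477 (200nM) was then added for 30 min. cAMP was read by HTRF.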

[19] = molecular target: D(2) dopamine receptor (Homo sapiens) (UniProt P14416); test: Dopamine D2 receptor (DRD2) small molecule antagonists, cell-based qHTS assay (AID 1963595; active = well fitted inhibition curve with a large enough effect in the signal ratio in the repeat runs, with a control signal flat; the % refers to the signal ratio)
In short: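 Antagonism was scored as restored cAMP in HEK293-DRD2 cells. These cells were stimulated with 200 nM NKH477 and 12 nM quinpirole for 30 min at room temperature, in the presence of 0.1 mM Ro20-1724.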

[20] = cAMP Responsive Elements (CRE) small molecule agonists, cell-based qHTS assay (AID 1963590)
In short: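 Cell line: CRE-bla HEK 293T; medium DMEM/10% dialyzed FBS/0.1 mM NEAA/1 mM pyruvate/25 mM HEPES; 3 h compound exposure; beta-lactamase FRET readout after 2 h substrate loading at RT.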

Measured: Potency

Chain of Beta-2 adrenergic receptor (Homo sapiens) (P07550 whole entry, looked up): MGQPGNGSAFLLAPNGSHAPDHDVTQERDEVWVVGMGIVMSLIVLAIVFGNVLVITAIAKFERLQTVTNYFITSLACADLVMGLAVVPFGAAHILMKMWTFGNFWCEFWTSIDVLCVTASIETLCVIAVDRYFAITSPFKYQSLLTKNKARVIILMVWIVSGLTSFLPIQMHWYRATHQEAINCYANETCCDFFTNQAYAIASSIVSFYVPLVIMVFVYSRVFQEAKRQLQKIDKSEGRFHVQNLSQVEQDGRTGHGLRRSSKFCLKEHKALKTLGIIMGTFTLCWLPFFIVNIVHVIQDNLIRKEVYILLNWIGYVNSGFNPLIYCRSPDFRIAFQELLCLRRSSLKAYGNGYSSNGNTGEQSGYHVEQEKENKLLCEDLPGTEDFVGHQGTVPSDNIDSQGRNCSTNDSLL
Chain of Gonadotropin-releasing hormone receptor (Homo sapiens) (P30968 whole entry, looked up): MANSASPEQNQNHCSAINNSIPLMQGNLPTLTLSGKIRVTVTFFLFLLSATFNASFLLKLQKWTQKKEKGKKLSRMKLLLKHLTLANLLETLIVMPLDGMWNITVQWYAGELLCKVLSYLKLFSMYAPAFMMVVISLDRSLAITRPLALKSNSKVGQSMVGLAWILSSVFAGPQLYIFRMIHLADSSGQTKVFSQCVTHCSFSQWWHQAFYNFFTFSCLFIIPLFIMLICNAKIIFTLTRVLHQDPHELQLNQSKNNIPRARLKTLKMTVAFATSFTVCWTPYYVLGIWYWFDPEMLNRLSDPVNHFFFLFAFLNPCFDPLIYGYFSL
Chain of 5-hydroxytryptamine receptor 2A (Homo sapiens) (P28223 whole entry, looked up): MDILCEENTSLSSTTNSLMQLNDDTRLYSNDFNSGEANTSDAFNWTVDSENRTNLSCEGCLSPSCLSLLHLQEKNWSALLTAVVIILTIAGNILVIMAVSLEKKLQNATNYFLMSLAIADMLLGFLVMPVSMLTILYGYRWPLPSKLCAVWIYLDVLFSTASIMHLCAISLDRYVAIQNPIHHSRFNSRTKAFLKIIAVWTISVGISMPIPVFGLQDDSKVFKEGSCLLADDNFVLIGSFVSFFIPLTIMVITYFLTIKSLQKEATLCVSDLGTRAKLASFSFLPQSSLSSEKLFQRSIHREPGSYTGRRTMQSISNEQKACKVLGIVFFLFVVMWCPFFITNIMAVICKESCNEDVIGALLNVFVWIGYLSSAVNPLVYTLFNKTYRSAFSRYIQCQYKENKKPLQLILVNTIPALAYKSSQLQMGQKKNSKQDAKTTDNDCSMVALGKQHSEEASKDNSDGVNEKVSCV
Chain of KiSS-1 receptor (Homo sapiens) (Q969F8 whole entry, looked up): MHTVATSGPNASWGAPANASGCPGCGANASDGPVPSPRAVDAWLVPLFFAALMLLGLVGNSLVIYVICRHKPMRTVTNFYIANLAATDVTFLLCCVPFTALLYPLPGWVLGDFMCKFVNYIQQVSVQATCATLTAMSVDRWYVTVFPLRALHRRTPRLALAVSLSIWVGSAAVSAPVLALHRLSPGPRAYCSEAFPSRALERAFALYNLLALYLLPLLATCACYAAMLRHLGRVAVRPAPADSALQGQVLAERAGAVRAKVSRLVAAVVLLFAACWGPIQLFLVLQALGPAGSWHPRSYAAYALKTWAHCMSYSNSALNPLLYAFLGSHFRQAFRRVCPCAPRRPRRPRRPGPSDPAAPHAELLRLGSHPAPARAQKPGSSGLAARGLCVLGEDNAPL
Chain of Muscarinic acetylcholine receptor M1 (Homo sapiens) (P11229 whole entry, looked up): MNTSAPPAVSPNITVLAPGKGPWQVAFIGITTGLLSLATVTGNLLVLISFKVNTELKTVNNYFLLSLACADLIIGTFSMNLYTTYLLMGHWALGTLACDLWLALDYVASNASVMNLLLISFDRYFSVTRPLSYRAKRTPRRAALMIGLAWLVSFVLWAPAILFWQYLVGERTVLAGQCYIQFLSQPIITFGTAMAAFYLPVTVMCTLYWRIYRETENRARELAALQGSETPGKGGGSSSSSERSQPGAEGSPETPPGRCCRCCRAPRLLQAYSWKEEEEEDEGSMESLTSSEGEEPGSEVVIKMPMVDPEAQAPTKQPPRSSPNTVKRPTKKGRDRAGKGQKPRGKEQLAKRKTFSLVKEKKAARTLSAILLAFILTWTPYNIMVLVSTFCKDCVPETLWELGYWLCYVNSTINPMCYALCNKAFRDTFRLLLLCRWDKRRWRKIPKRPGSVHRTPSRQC
Chain of D(2) dopamine receptor (Homo sapiens) (P14416 whole entry, looked up): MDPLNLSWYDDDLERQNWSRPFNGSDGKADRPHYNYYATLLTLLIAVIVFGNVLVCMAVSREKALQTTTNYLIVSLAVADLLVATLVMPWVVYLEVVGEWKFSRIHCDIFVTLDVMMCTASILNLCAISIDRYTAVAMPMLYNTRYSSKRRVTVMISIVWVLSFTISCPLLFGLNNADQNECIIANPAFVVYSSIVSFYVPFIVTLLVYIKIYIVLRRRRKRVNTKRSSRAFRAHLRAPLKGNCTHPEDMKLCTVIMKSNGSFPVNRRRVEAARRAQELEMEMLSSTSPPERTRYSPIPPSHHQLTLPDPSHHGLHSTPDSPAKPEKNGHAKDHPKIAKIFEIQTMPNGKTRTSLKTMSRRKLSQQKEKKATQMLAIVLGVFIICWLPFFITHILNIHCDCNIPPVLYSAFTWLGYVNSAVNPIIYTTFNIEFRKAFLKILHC

CCCCOCCOC(=O)c1cccnc1
inactive: [1] | [2] | [3] | [4] | [5] | [6] | [7] | [8] | [9] | [10] | [11] | [12] | [13] | [14] | [15] | [16] | [17] | [18] | [19]

CCOc1ccccc1O
inactive: [1] | [2] | [3] | [4] | [5] | [6] | [7] | [8] | [9] | [10] | [11] | [12] | [13] | [14] | [15] | [16] | [17] | [18]

C/C=C(\C)C=O
inactive: [1] | [2] | [3] | [4] | [5] | [6] | [7] | [8] | [9] | [10] | [11] | [12] | [13] | [14] | [15] | [16] | [17] | [18] | [19]

Nc1ncnc2c1ncn2[C@H]1CC[C@@H](CO)O1
inactive: [1] | [2] | [3] | [4] | [5] | [6] | [7] | [8] | [9] | [10] | [11] | [12] | [13] | [14] | [15] | [20] | [18] | [19]

C=CC(=O)OCC1CCCO1 (centres undefined)
inactive: [1] | [2] | [3] | [4] | [5] | [6] | [7] | [8] | [9] | [10] | [11] | [12] | [13] | [14] | [15] | [16] | [17] | [18] | [19]

c1cc[nH]c1
inactive: [1] | [2] | [3] | [4] | [5] | [6] | [7] | [8] | [9] | [10] | [11] | [12] | [13] | [14] | [15] | [20] | [18] | [19]

C=CC(=O)O
inactive: [1] | [2] | [3] | [4] | [5] | [6] | [7] | [8] | [9] | [10] | [11] | [12] | [13] | [14] | [15] | [16] | [17] | [18]

Reference: PubChem BioAssay (Tox21)
